# The whole screen tested about 340,000 compounds, of which about 530 (0.16%) were called active. Roughly 2% stayed inconclusive and do not appear here. Rule as the data show it: active = activity change below about -80%; inconclusive = between about -30% and that limit; inactive = weaker than that. Only a selection was taken, and actives are over-represented in it overall.
# Assay: Small Molecules that selectively kill Giardia lamblia: qHTS;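 also: parasites exposed to compound for two days anaerobically before the ATP read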
# Conditions: Giardia lamblia trophozoite viability; at 7.66 µM; stronger effect = lower value
# Excerpt: Giardia lamblia is a human pathogen afflicting impoverished nations, and the most common cause of outbreaks of diarrhea in the United States. Giardia has been classified by the CDC as a category B bioterrorism organism. The favored anti giardiasis drugs in the US are metronidazole or tinidazole, compounds that have undesirable side effects. Moreover, increasing resistance to drug regimes and recurrence are a concern. It is thus clear that alternative drug treatments are needed.
# In a collaboration between the University of Maryland, College Park and the NIH Chemical Genomics Center, a bioluminescence Giardia viability assay based on the trophozoites' ATP content was developed. This assay is suitable for high throughput screening, and miniaturized the assay for compound screening in 1536-well plates. The goal of the project is to screen the Molecular Libraries Small Molecule Repository (MLSMR) for compounds that selectively kill Giardia trophozoites.
# NIH Chemical Genomics Center [NCGC]
# NIH Molecular Libraries Probe Centers Network [MLPCN]
# Assay Submitter (PI): Osnat Herzberg, University of Maryland, College Park, MD.
# 1. Dispense 2 ul/well media
# 2. Dispense 23 nl/well compounds
# 3. Dispense 4 ul/well Giardia trophozoites at a concentration of 100 cells/well
# 4. Incubate 48 hrs at 37 deg C anaerobically
# 5. Dispense 4 ul/well ATPLite 1-Step Luminescence assay kit
# 6. Incubate 15-30 min at room temperature
# 7. Read luminescence signal on ViewLux plate reader
# % is scaled to controls: 0 for no effect and ±100 for the full control effect.
row,Compound,activity change
1,CN(c1ccccc1)c1ccc([N+](=O)[O-])c2nonc12,-83.4% (active)
2,CCN(CC)c1ccc([N+](=O)[O-])c2cccnc12,-13.7% (inactive)
3,O=P1(Oc2ccccc2)CC(O)C(O)C(COCc2ccccc2)O1 (stereo not given),11% (inactive)
4,COc1cc([C@@H]2c3cc4c(cc3[C@H](OC(C)=O)[C@H]3COC(=O)[C@H]23)OCO4)cc(OC)c1OC,-7.09% (inactive)
5,CO[C@H]1[C@@H](O)[C@@H](C)O[C@H](O[C@H]2[C@H](Oc3cccc4c(O)c5c(=O)oc6ccc(C)c7c(=O)oc(c34)c5c67)O[C@H](C)[C@H](O)[C@@H]2O)[C@@H]1O,0.803% (inactive)

# From PubChem BioAssay AID540267 (National Center for Advancing Translational Sciences (NCATS), 2011)
